A short description of assay [1]: qHTS assay to identify small molecule agonists of the estrogen receptor alpha (ER-alpha) signaling pathway in the presence of an antagonist - cell viability counter screen (AID 1259386).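 Also: series mostly up to about 92 µM; cells exposed to compounds for 22 h at 37 °C before the viability read; nearly all actives have a fitted effect of over 30% in size.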 An outline of the steps: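 The test measures whether compounds kill ER-alpha reporter cells (VM7Luc4E2) under antagonist co-treatment (ICI-182,780, 10.0nM). Fluorescence from CellTiter-Fluor is read after a 22hr exposure.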
A general note: In qHTS, concentration-response curves come from the screen itself.

The target in assay [2] is Progesterone receptor (Homo sapiens) (UniProt P06401). The assay is described as follows: qHTS assay to identify small molecule agonists of the progesterone receptor (PR) signaling pathway (AID 1346784; calls by dose curve; also: nearly all actives have a fitted effect of over 30% in size). An outline of the steps: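 Agonist qHTS: compounds pinned onto 3,000 PR-UAS-bla HEK 293T cells per well in charcoal-stripped serum medium, 16hr at 37C, then beta-lactamase activity measured by LiveBLAzer FRET fluorescence after 2 hours at room temperature.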
Progesterone receptor (Homo sapiens), sequence (P06401 whole entry, looked up): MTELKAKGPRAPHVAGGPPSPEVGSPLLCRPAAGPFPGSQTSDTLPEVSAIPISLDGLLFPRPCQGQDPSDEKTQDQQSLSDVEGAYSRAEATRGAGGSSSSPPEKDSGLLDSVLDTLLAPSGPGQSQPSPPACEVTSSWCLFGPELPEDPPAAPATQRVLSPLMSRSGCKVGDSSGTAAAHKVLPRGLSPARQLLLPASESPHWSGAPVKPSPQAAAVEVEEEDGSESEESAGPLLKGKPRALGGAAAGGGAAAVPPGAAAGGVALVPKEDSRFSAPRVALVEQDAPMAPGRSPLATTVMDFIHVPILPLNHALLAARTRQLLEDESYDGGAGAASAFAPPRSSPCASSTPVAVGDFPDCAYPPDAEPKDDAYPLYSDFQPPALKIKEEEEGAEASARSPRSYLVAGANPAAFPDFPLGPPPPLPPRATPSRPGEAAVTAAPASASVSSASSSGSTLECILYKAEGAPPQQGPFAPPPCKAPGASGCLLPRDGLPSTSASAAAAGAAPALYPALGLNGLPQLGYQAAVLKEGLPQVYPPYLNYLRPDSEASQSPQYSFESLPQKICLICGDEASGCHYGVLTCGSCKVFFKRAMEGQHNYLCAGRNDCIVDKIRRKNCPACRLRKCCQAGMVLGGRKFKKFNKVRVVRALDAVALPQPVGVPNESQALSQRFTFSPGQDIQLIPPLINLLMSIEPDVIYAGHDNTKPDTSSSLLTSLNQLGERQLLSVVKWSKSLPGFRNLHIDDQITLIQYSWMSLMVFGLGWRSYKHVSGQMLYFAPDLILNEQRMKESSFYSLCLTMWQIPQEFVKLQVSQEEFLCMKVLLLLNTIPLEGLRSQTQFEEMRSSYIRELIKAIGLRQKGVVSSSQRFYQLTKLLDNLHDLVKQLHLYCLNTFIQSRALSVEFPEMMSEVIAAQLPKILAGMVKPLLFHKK

For assay [3] the target is unchanged. As to the kind of experiment: qHTS assay to identify small molecule antagonists of the progesterone receptor (PR) signaling pathway (AID 1346795; active = well fitted inhibition curve with a large enough effect in the signal ratio in the repeat runs, not every such curve was filed as active; the % refers to the signal ratio). An outline of the steps: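 Antagonist mode with agonist R5020 at 1 nM final and 16 hr incubation at 37C. Reporter was beta-lactamase driven by UAS in HEK293T (PR-UAS-bla), 2% charcoal-stripped serum; signal from LiveBLAzer FRET substrate, 2 hr at room temperature.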

Assay [4] is described as follows: qHTS assay to identify small molecule antagonists of the progesterone receptor (PR) signaling pathway - cell viability counter screen (AID 1346798). Also: nearly all actives have a fitted effect of over 50% in size. Also: potency is read from the fitted curve at half-maximal effect. An outline of the steps: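 Cytotoxicity read as CellTiter-Glo luminescence (30 min, room temperature) in the same wells as the beta-lactamase readout. HEK293T PR-UAS-bla cells in charcoal-stripped 2% FBS received compound and R5020, then 16 h at 37C, 5% CO2.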

The nature of assay [5]: qHTS assay to identify small molecule antagonists of the TGF-beta/Smad signaling pathway - cell viability counter screen (AID 1346824). Also: nearly all actives have a fitted effect of over 50% in size. An outline of the steps:
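SBE-bla HEK 293T cells, incubated overnight, then compound plus 0.25 ng/mL TGF-beta1 (stock added) for 5 hr at 37 C. Viability was read in the same wells by CellTiter-Glo luminescence after 30 min at room temperature.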

The nature of assay [6]: qHTS assay to identify small molecule agonists of the TGF-beta/Smad signaling pathway - cell viability counter screen (AID 1346829). Also: top concentration of the series differs between compounds; nearly all actives have a fitted effect of over 45% in size. An outline of the steps: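 Here the cytotoxicity of library compounds is measured in SBE-bla HEK 293T cells treated for 5 hr, using CellTiter-Glo added to wells already read for the beta-lactamase reporter.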
Assay [7] can be described thus: qHTS assay to identify small molecule agonists of the TGF-beta/Smad signaling pathway (AID 1346859; active = well fitted activation curve with a large enough effect in the signal ratio in the repeat runs, not every such curve was filed as active; the % refers to the signal ratio; also: series mostly up to about 77 µM). An outline of the steps:
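Fluorescence (ex 405 nm; em 460 and 530 nm) was read 2 h after LiveBLAzer FRET substrate at RT. The preceding compound treatment of overnight-plated SBE-bla HEK293T cells lasted 5 h at 37 C.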

For assay [8], the target named is Thyrotropin-releasing hormone receptor (Homo sapiens) (UniProt P34981). The assay is described as follows: qHTS assay to identify small molecule antagonists of the thyrotropin-releasing hormone receptor (TRHR) signaling pathway (AID 1346877; active = well fitted inhibition curve with a large enough effect in the repeat runs, not every such curve was filed as active; also: series mostly up to about 51 µM). An outline of the steps: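 Overnight-plated (18 h, 37 °C) HEK293 cells expressing TRHR were dye-loaded 2 h, treated with compound, then stimulated with TRH at 1 nM final. Fluorescence intensity was captured every second for 3 min.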
Thyrotropin-releasing hormone receptor (Homo sapiens), sequence (P34981 whole entry, looked up): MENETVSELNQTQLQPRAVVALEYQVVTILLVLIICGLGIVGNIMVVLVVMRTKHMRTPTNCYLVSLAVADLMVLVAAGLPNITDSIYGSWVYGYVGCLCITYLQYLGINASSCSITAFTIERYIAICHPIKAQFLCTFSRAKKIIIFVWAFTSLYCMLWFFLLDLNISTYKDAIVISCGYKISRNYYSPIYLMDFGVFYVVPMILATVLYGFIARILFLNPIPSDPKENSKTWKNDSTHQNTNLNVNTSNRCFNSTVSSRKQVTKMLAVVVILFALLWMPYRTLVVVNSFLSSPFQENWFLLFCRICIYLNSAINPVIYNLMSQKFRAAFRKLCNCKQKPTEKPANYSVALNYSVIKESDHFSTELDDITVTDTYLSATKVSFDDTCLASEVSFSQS

For assay [9] the target is unchanged. As to the kind of experiment: qHTS assay to identify small molecule agonists of the thyrotropin-releasing hormone receptor (TRHR) signaling pathway (AID 1346891; calls by dose curve; also: series mostly up to about 58 µM). An outline of the steps:
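Agonist-mode intracellular calcium readout: kinetic fluorescence over 3 min at 1 s intervals after compound addition to TRHR-HEK293 cells (18 h seeded, 2 h dye-loaded at 37 C). Fifteen concentrations, triplicates.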

Assay [10] is described as follows: Human pregnane X receptor (PXR) small molecule agonists, qHTS cell viability counter screen (AID 1346977). Also: nearly all actives have a fitted effect of over 50% in size. An outline of the steps: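 Same-well viability read: CellTiter-Fluor added after 23 hr compound exposure, fluorescence measured 1 hr later. Cells were PXR-Luc HepG2 seeded at 2,000/well in 5% charcoal-stripped FBS medium, rested 5 hr before dosing at 37 C.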

Assay [11] in a line: Caspase-3/7 induction in HepG2 cells by small molecules, qHTS assay (AID 1346978). Also: nearly all actives have a fitted effect of over 15% in size. An outline of the steps: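 Wild-type HepG2 cells, 2,000/well, settled 5 hr at 37 C and 5% CO2, then compound-treated for 17 hr; caspase-3/7 activity read by luminescent Caspase-Glo 3/7 after 30 min at room temperature.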
Assay [12] in a line: Caspase-3/7 induction in CHO-K1 cells by small molecules, qHTS cell viability counter screen (AID 1346979). Also: nearly all actives have a fitted effect of over 35% in size. An outline of the steps: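 Cytotoxicity counter screen: CellTiter-Fluor added to compound-treated wild-type CHO-K1 cells at 16 h (37C, 5% CO2), fluorescence measured 1 h later; same wells as caspase-3/7 measurement.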
Assay [13] can be described thus: Caspase-3/7 induction in CHO-K1 cells by small molecules, qHTS assay (AID 1346980). Also: nearly all actives have a fitted effect of over 15% in size. An outline of the steps:
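Wild-type CHO-K1 cells exposed to compounds for 17hr at 37 C, 5% CO2. Caspase-3/7 activity then measured by Caspase-Glo 3/7 luminescence after 30min at room temperature.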

The nature of assay [14]: Caspase-3/7 induction in HepG2 cells by small molecules, qHTS cell viability counter screen (AID 1346981). Also: series mostly up to about 92 µM; nearly all actives have a fitted effect of over 30% in size. An outline of the steps: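 Treatment of HepG2 cells with DMSO-delivered compounds ran 16 hr at 37 C following a 5-hr pre-incubation of 2,000 cells/well. CellTiter-Fluor fluorescence, read after 1 hr, served as the viability measure in a qHTS format.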
Assay [15] deals with Nuclear receptor subfamily 1 group I member 2 (Homo sapiens) (UniProt O75469). The assay is described as follows: Human pregnane X receptor (PXR) small molecule agonists, qHTS assay (AID 1346982). Also: nearly all actives have a fitted effect of over 35% in size. An outline of the steps:
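Stable HepG2 line reporting PXR-mediated CYP3A4 expression via luciferase. Treatment: 24 hr with compounds in DMSO at 37 C. Detection: ONE-Glo luminescence.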

The target in assay [16] is Cytochrome P450 2D6 (Homo sapiens) (UniProt P10635). As to the kind of experiment: Cytochrome P450 Family 2 Subfamily D Member 6 (CYP2D6) small molecule antagonists: luciferase reporter qHTS assay (AID 1671196). Also: series mostly up to about 120 µM; nearly all actives have a fitted effect of over 50% in size. An outline of the steps:
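Chemicals tested for interference with CYP2D6 activity; proluciferin substrate, NADPH regeneration, 1 h at room temperature, luminescent detection.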
On the technique in general: In a reporter assay the amount or activity of a reporter protein is the signal.

The target of assay [17] is Nuclear receptor subfamily 1 group I member 2 (Rattus norvegicus) (UniProt Q9R1A7). The assay is described as follows: Rat pregnane X receptor (rPXR) activation by small molecules, qHTS assay (AID 1346983). Also: nearly all actives have a fitted effect of over 20% in size. The note with it: rPXR luciferase reporter cells, One-Glo luminescence, 24 h; max activation: hits give high values. An outline of the steps: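 Cell-based rPXR activation assay: rPXR cells, 2,000 per well, rested 5hr at 37 C, then exposed to compounds in DMSO for 24 hr at 37 C. Luciferase activity read by One-Glo luminescence after 30 min at room temperature.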
Nuclear receptor subfamily 1 group I member 2 (Rattus norvegicus), sequence (Q9R1A7 whole entry, looked up): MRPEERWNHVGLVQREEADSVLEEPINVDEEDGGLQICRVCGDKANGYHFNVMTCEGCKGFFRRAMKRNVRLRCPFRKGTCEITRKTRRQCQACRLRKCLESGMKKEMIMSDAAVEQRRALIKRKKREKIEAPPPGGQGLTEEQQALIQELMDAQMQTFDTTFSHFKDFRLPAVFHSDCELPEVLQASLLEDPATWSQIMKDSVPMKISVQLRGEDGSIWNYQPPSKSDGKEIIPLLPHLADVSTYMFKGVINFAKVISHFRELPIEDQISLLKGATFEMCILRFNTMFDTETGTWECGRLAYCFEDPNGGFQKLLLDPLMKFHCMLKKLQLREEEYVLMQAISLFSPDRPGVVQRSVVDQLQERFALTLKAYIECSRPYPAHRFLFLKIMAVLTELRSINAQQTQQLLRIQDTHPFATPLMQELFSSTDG

Assay [18] in a line: qHTS assay to identify small molecule agonists of the progesterone receptor (PR) signaling pathway - cell viability counter screen (AID 1346799; calls by dose curve; also: nearly all actives have a fitted effect of over 45% in size). An outline of the steps:
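Cytotoxicity measured by CellTiter-Glo luminescence (30 min, RT) in the same wells as the PR beta-lactamase agonist read. Those HEK293T cells had 16 h compound treatment at 37 C in 2% charcoal-stripped FBS medium.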

For assay [19], the target named is Nuclear receptor subfamily 1 group I member 2 (Homo sapiens) (UniProt O75469). As to the kind of experiment: CYP3A4 induction through human pregnane X receptor (PXR) by small molecules, qHTS assay (AID 1346984). Also: nearly all actives have a fitted effect of over 40% in size. An outline of the steps:
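After 24 h at 37C with compound, DPX-2 cells (HepG2, co-transfected PXR response element and CYP3A4 promoter-luciferase) got 3uM final P450-Glo Luciferin-IPA for 3 h; One-Glo luminescence followed.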

For assay [20] the target is unchanged. As to the kind of experiment: Human pregnane X receptor (PXR) activation by small molecules, qHTS assay (AID 1346985). Also: nearly all actives have a fitted effect of over 40% in size. An outline of the steps: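 DPX-2 cells (HepG2 co-transfected with a PXR response element and a CYP3A4-promoter luciferase construct) were seeded at 2,000 per well, rested 5 hr at 37C, then exposed to DMSO-dissolved compounds for 24 hr. Activation was read as luciferase luminescence.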

Values without a mark were called inactive. Inconclusive results are not listed. Activity calls are given as the source filed them. Unless noted, calls follow the shape of the dose curve; as a rule, active = well fitted curve in the direction sought with a large enough effect in the repeat runs; inconclusive = weak or mixed curves; inactive = no such curve, though single readings can be large; an effect the other way counts as inactive or inconclusive.
% is scaled to controls: 0 for no effect and ±100 for the full control effect.

Cytochrome P450 2D6 (Homo sapiens), sequence (P10635 whole entry, looked up): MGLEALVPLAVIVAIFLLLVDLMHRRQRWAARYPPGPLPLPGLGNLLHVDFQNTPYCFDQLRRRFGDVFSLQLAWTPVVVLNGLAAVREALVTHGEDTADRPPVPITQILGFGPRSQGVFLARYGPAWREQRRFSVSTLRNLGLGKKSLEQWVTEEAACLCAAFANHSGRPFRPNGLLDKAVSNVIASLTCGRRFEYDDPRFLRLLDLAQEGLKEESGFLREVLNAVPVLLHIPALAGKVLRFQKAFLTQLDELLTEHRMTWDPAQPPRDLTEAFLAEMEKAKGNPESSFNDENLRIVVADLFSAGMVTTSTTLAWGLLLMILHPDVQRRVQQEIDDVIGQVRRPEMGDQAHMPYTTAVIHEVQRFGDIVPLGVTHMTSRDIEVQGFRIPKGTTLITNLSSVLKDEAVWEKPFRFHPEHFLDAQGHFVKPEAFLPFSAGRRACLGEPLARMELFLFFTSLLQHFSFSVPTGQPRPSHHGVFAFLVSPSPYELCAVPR
Nuclear receptor subfamily 1 group I member 2 (Homo sapiens), sequence (O75469 whole entry, looked up): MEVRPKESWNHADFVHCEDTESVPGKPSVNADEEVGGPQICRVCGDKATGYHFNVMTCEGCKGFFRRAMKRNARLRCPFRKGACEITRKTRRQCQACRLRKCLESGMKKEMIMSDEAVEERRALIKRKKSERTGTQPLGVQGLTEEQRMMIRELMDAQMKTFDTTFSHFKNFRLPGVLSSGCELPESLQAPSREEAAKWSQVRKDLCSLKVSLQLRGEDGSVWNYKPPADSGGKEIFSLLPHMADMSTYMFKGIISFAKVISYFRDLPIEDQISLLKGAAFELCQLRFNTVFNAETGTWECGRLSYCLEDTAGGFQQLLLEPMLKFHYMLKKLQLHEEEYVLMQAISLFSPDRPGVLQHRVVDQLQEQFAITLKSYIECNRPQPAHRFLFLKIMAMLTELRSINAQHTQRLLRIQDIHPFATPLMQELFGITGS

For the molecule `CCCCCC/C=C/C=O`, the Potency result in assay [1], in [3], in assay [4], in assay [5], in assay [6] and in assay [9] was “inactive” in each case. The Potency entry in [10], in [12], in assay [13], in [14], in assay [15] and in [16] was “inactive” in each case. The molecule was classed as inactive in assay [2], in [7], in assay [8] and in assay [11].

For the molecule `COc1ccc([C@@H]2Sc3ccccc3N(CCN(C)C)C(=O)[C@@H]2OC(C)=O)cc1`, the Potency entry in assay [1], in assay [3], in assay [5], in [6], in assay [10] and in assay [12] was “inactive” in each case. Further, the Potency entry in [13] and in [14] was “inactive” in each case. The result in [2] and in assay [7] was inactive. Also, the Potency in [4] is 21.1 µM (active). For the same molecule, the max activation in [17] was -0.277%.

With `CC(C)(C)C1CCCCC1O` (stereo not given), the Potency result in assay [1], in assay [3], in [4], in assay [18], in assay [5] and in assay [10] was “inactive” throughout. Besides, the Potency entry in assay [13], in [15] and in [16] was “inactive” throughout. In addition, the outcome in assay [2], in assay [7] and in assay [11] was inactive.

For `O=C(Cl)c1c(Cl)cccc1Cl`, the Potency result in assay [1], in [3], in [4], in assay [5], in [6] and in assay [9] was “inactive” each time. Moreover, the Potency entry in assay [10], in assay [12], in assay [13], in assay [14], in assay [15] and in [16] was “inactive” in each case. The outcome in assay [2], in [7], in assay [8] and in [11] was inactive.

Consider `O=[N+]([O-])c1cccc(Cl)c1Cl`, for which the Potency result in assay [1], in assay [3], in [4], in [5], in assay [9] and in [10] was “inactive” throughout. Moreover, the Potency result in assay [12], in assay [13], in assay [14], in [15] and in [16] was “inactive” each time. Moreover, the molecule was classed as inactive in [2], in assay [7], in [8] and in assay [11].

Turning to `CCCCC(CC)(CO)CO`, the Potency entry in [1], in [3], in assay [4], in [5], in [6] and in assay [9] was “inactive” each time. Besides, the Potency result in assay [10], in assay [12], in [13], in assay [15] and in [16] was “inactive” in each case. Also, the molecule was classed as inactive in assay [2], in [7], in assay [8] and in assay [11].

In the case of `NC(=S)N/N=C/c1cccnc1`, the Potency entry in [1], in assay [3], in assay [4], in assay [5], in [6] and in [9] was “inactive” each time. Also, the Potency result in assay [10], in assay [12], in [13], in assay [14], in assay [15] and in assay [19] was “inactive” each time. In addition, the Potency result in [20] and in assay [16] was “inactive” each time. For the same molecule, the molecule was called inactive in assay [2], in [7], in assay [8] and in assay [11]. Besides, the max activation in assay [17] is -5.63%.
